# The full list was thinned out, with the strongest signals kept by preference.
# B1: GS13686A-pdi-553-26-553 (Parabacteroides distasonis) (protein)
# chain: NENPDKPTDDVNYNMNEPRLASTLRGGLIIEGNVEQRLKPLQIDFYSQMTVDGGGWGTKNYIQDDEWNNLVWEEYLKQIASINIVIRSLTEKDKDAYANTIAFARIWRVYVHTLAADKFGPMPFPAYEIVEANPPYKSLKDIYDEYFRELDAAINGFNDSAQPIFSDAGIDLIYKNDVSKWKRFANSLRLRLAVRLTEVDQEKCIAEANAAISSPAGLISDKADNAYMPPKADGSWGQDYNYTMFQITWSGPICMSKSVEKLVTNIGGVAWPQGVVNQTSGVAVSSVHPEKVDPRAPKIFQPGIENGDWKGLVYGPKAEEANTGIYQSKQCAELGFIIKDGYPYKSRPYDLFLSEEVHFLKAELYARGFIAGDAKSEYEAGVRASFATWGVTSEVDDYLTSTEKNEAGTSARYDDQQGAGNTALEKIITQKYIAGIPDLAQEGWNDKRRLNLPRLDVAVYRDQAVYNNNDKDILKSANFIKRMRYPTKESLINATEYEKGKSMLGGKGDIVSTPLWWDKNSNYCTSSK
# Assays:
# Assay in all cases: glycan array binding signal (z-score within array); higher = stronger binding
# Settings in all cases: glycan notation: IUPAC condensed, linker removed
# [1] = target: Fuc(a1-2)Gal(b1-3)GlcNAc(b1-2)Man(a1-3)[Fuc(a1-2)Gal(b1-3)GlcNAc(b1-2)Man(a1-6)]Man(b1-4)GlcNAc(b1-4)GlcNAc
# In short: (§1)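 Negative Z-scores can be read as non-binding. The Z-score is calculated within each array and then averaged across arrays of one protein sequence at different concentrations or buffers and across linkers. Arrays, 3228 in all, were curated from the Consortium for Functional Glycomics database and kept only where the protein sequence was available.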
# Fuc(a1-2)Gal(b1-4)Glc = target: Fuc(a1-2)Gal(b1-4)Glc
# In short: as §1
# Fuc(a1-2)Gal(b1-4)Glc6S = target: Fuc(a1-2)Gal(b1-4)Glc6S
# In short: as §1
# Fuc(a1-2)Gal6S(b1-4)Glc = target: Fuc(a1-2)Gal6S(b1-4)Glc
# In short: as §1
# [2] = target: Fuc(a1-2)[Gal(a1-3)]Gal(b1-4)GlcNAc(b1-3)[Fuc(a1-2)[Gal(a1-3)]Gal(b1-4)GlcNAc(b1-6)]GalNAc
# In short: as §1
# [3] = target: Fuc(a1-2)[Gal(a1-3)]Gal(b1-4)GlcNAc(b1-6)GalNAc
# In short: as §1
# [4] = target: Fuc(a1-2)[GalNAc(a1-3)]Gal(b1-3)GalNAc(b1-3)Gal(a1-4)Gal(b1-4)Glc
# In short: as §1
# [5] = target: Fuc(a1-2)[GalNAc(a1-3)]Gal(b1-4)GlcNAc(b1-2)Man(a1-3)[Fuc(a1-2)[GalNAc(a1-3)]Gal(b1-4)GlcNAc(b1-2)Man(a1-6)]Man(b1-4)GlcNAc(b1-4)[Fuc(a1-6)]GlcNAc
# In short: as §1
# [6] = target: Fuc(a1-2)[GalNAc(a1-3)]Gal(b1-4)GlcNAc(b1-3)Gal(b1-4)GlcNAc
# In short: as §1
# [7] = target: Fuc(a1-2)[GalNAc(a1-3)]Gal(b1-4)GlcNAc(b1-3)Gal(b1-4)GlcNAc(b1-3)Gal(b1-4)GlcNAc
# In short: as §1
# [8] = target: Fuc(a1-2)[GalNAc(a1-3)]Gal(b1-4)GlcNAc(b1-6)GalNAc
# In short: as §1
# [9] = target: Fuc(a1-2)[GalNAc(a1-4)]Gal(b1-4)GlcNAc
# In short: as §1
# [10] = target: Fuc(a1-3)[Gal(b1-4)]GlcNAc(b1-2)Man
# In short: as §1
# [11] = target: Fuc(a1-3)[Gal(b1-4)]GlcNAc(b1-3)Gal(b1-4)[Fuc(a1-3)]GlcNAc(b1-3)Gal(b1-4)[Fuc(a1-3)]GlcNAc
# In short: as §1
# [12] = target: Fuc(a1-3)[Gal(b1-4)]GlcNAc6S
# In short: as §1
# Gal(a1-6)Glc = target: Gal(a1-6)Glc
# In short: as §1
# Gal(b1-3)GalNAc = target: Gal(b1-3)GalNAc
# In short: as §1
# [13] = target: Gal(b1-3)GlcNAc(b1-2)[Gal(b1-3)GlcNAc(b1-6)]Man(a1-6)[Gal(b1-3)GlcNAc(b1-2)Man(a1-3)]Man(b1-4)GlcNAc(b1-4)GlcNAc
# In short: as §1
# [14] = target: Gal(b1-3)GlcNAc(b1-3)Gal(b1-4)Glc
# In short: as §1
# [15] = target: Gal(b1-3)GlcNAc(b1-3)Gal(b1-4)GlcNAc(b1-2)[Gal(b1-3)GlcNAc(b1-3)Gal(b1-4)GlcNAc(b1-6)]Man(a1-6)[Gal(b1-3)GlcNAc(b1-3)Gal(b1-4)GlcNAc(b1-2)Man(a1-3)]Man(b1-4)GlcNAc(b1-4)[Fuc(a1-6)]GlcNAc
# In short: as §1
# [16] = target: Gal(b1-3)GlcNAc(b1-6)GalNAc
# In short: as §1
# [17] = target: Gal(b1-3)[Neu5Ac(b2-6)]GalNAc
# In short: as §1
# [18] = target: Gal(b1-4)GlcNAc(b1-2)Man(a1-3)[Gal(b1-4)GlcNAc(b1-2)Man(a1-6)][GlcNAc(b1-4)]Man(b1-4)GlcNAc(b1-4)[Fuc(a1-6)]GlcNAc
# In short: as §1
# [19] = target: Gal(b1-4)GlcNAc(b1-2)Man(a1-6)[GlcNAc(b1-2)Man(a1-3)]Man(b1-4)GlcNAc(b1-4)GlcNAc
# In short: as §1
# [20] = target: Gal(b1-4)GlcNAc(b1-2)Man(a1-6)[Man(a1-3)]Man(b1-4)GlcNAc(b1-4)GlcNAc
# In short: as §1
# [21] = target: Gal(b1-4)GlcNAc(b1-2)[Gal(b1-4)GlcNAc(b1-4)]Man(a1-3)[Gal(b1-4)GlcNAc(b1-2)[Gal(b1-4)GlcNAc(b1-6)]Man(a1-6)]Man(b1-4)GlcNAc(b1-4)GlcNAc
# In short: as §1
# [22] = target: Gal(b1-4)GlcNAc(b1-3)Gal(b1-3)GlcNAc
# In short: as §1
# [23] = target: Gal(b1-4)GlcNAc(b1-3)Gal(b1-4)GlcNAc(b1-3)Gal(b1-4)GlcNAc(b1-2)Man(a1-3)[Gal(b1-4)GlcNAc(b1-3)Gal(b1-4)GlcNAc(b1-3)Gal(b1-4)GlcNAc(b1-2)Man(a1-6)]Man(b1-4)GlcNAc(b1-4)GlcNAc
# In short: as §1
# [24] = target: Gal(b1-4)GlcNAc(b1-6)GalNAc
# In short: as §1
binder,measurement,setting,value
B1,glycan array binding signal (z-score),[1],0.144
same,glycan array binding signal (z-score),Fuc(a1-2)Gal(b1-4)Glc,-0.076
same,glycan array binding signal (z-score),Fuc(a1-2)Gal(b1-4)Glc6S,0.03
same,glycan array binding signal (z-score),Fuc(a1-2)Gal6S(b1-4)Glc,-0.226
same,glycan array binding signal (z-score),[2],0.003
same,glycan array binding signal (z-score),[3],0.081
same,glycan array binding signal (z-score),[4],-0.124
same,glycan array binding signal (z-score),[5],0.023
same,glycan array binding signal (z-score),[6],0.224
same,glycan array binding signal (z-score),[7],0.041
same,glycan array binding signal (z-score),[8],-0.281
same,glycan array binding signal (z-score),[9],1.95
same,glycan array binding signal (z-score),[10],-0.253
same,glycan array binding signal (z-score),[11],-0.035
same,glycan array binding signal (z-score),[12],-0.276
same,glycan array binding signal (z-score),Gal(a1-6)Glc,0.108
same,glycan array binding signal (z-score),Gal(b1-3)GalNAc,0.011
same,glycan array binding signal (z-score),[13],0.046
same,glycan array binding signal (z-score),[14],-0.082
same,glycan array binding signal (z-score),[15],1.83
same,glycan array binding signal (z-score),[16],1.97
same,glycan array binding signal (z-score),[17],1.03
same,glycan array binding signal (z-score),[18],1.35
same,glycan array binding signal (z-score),[19],0.027
same,glycan array binding signal (z-score),[20],-0.04
same,glycan array binding signal (z-score),[21],2.01
same,glycan array binding signal (z-score),[22],-0.133
same,glycan array binding signal (z-score),[23],0.45
same,glycan array binding signal (z-score),[24],-0.056
